Assay outcomes as filed in PubChem.
PLAP act – PLAP enzyme activators, biochemical, luminescence, HTS | purified PLAP enzyme, luminescent substrate read-out; hits give high values | actives 1.2% (n = 96,000) | Alkaline phosphatase, placental type (Homo sapiens), P05187 | activation fold at 20 µM; in the data active = activation fold above about 2
M1 antagonist – antagonists of rat M1 muscarinic receptor; Muscarinic acetylcholine receptor M1 (Rattus norvegicus), P08482; CHO-M1 cells, Fluo-4 calcium, ACh EC80 antagonist mode; hits give low values; B-score at 10 µM; actives 3.4% (n = 64,000);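 active = calcium fluorescence response, raw or row-and-column corrected B-score, differing from the plate sample mean either way at a set confidence level, mostly lower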
Target sequence (P08482 whole entry, looked up): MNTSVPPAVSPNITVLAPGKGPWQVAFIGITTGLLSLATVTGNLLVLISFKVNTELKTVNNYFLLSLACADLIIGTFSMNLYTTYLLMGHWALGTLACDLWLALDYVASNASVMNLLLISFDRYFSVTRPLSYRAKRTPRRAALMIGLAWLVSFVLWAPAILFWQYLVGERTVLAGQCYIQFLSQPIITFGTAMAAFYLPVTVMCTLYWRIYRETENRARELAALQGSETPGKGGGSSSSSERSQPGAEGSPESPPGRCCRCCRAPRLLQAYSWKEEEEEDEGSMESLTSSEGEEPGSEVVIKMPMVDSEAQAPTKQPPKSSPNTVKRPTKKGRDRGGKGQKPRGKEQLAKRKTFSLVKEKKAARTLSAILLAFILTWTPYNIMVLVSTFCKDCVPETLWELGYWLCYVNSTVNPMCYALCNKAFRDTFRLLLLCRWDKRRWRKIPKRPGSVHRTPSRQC
Cav32 inh – Cav3.2 calcium influx blockers – cell-based, Fluo-4 calcium fluorescence, FDSS, MLSMR library, primary screen | Cav3.2-expressing cells; hits give low values | AID 449739, 2010 | Voltage-dependent T-type calcium channel subunit alpha-1H (Homo sapiens), O95180 | B-score at 10 µM | actives 4% (n = 100,000);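 active = single-dose well whose peak fluorescence ratio is a statistical outlier from its plate by either plate-standardised score or position-corrected B-score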
Her2 expr inh – inhibitors of Her2 protein expression, primary screen, SKBR-3 cells, AlphaScreen, 66K library. HER2 level % of control, % at 10 µM. Receptor tyrosine-protein kinase erbB-2 (Homo sapiens), P04626. actives 0.69% (n = 65,000). SKBR-3 HER2 protein level, 18-24 h; hits give low values;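 active = HER2 level under 5% of the carrier-only control; inconclusive = no clear call, values can overlap the other calls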;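 also: 100% = DMSO carrier and 0% = 500 nM PU-H71 HSP90 inhibitor; lower value means stronger loss of Her2 protein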
M1 ag – M1 muscarinic receptor agonists, primary screen, CHO-M1 cells, Fluo-4 calcium, agonist mode. AID 626, 2007. actives 3% (n = 64,000). Fluo-4 calcium fluorescence; hits give high values. B-score at 10 µM. Muscarinic acetylcholine receptor M1;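 active = fluorescence rise, raw or as B-score row- and column-corrected plate score, outside the 99.7% band of its plate's samples, either direction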
M1 agonist conf – rat M1 muscarinic receptor agonists, confirmation, CHO-M1 cells, Fluo-4 calcium, duplicate retest; actives 19% (n = 1,700); fluorescence change (max-min) at 10 µM; shares compounds with M1 ag; Fluo-4 calcium fluorescence, agonist mode; actives lie on both sides;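 active = fluorescence change differs from the solvent-only DMSO control mean at a set confidence level in both duplicate runs; inconclusive = differs from solvent-only control mean in just one of two runs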;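 also: an EC20 dose of acetylcholine follows compound addition during the same imaging run; raw fluorescence intensity difference in instrument units with no normalization to controls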
M4 agonist ctr – agonist activity at rat M4 receptor, confirmation, counter-screen for M1 allosteric modulator project, cell-based, agonist mode | shares compounds with M1 ag | CHO M4/Gqi5 cells, Fluo-4 calcium fluorescence; actives lie on both sides | fluorescence change (max-min) at 10 µM | actives 9% (n = 1,700) | AID 1741, 2009;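 active = fluorescence change differing from the plate's solvent-only control wells at 99.7% confidence in both duplicates, whether higher or lower; inconclusive = differs from solvent controls in only one of two duplicates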
Active calls of the source: *; u = inconclusive; x = not tested or not shown; + = active, no number. Hits are enriched below; roughly 7.9% of the tested compounds scored in any of these assays.

SMILES	PLAP act	M1 antagonist	Cav32 inh	Her2 expr inh	M1 ag	M1 agonist conf	M4 agonist ctr
c1ccc2c(c1)CCCN2Cc1nnc2n1CCCCC2	0.9	0.13	0.37	225	+	u	-33
O=C(NCc1ccco1)c1cccc(NC(=O)c2ccccc2)c1	0.8	0.0095	0.69	111	0.15	x	x
Cc1ccc(S(=O)(=O)c2c(N)n(Cc3ccco3)c3nc4ccccc4nc23)cc1	1.3	0.051	-4.2	45	12*	39	-10
Cc1noc(C)c1COC(=O)c1cccc(S(=O)(=O)N2CCCCCC2)c1	1.4	-2.2	-2.1	90	3.1*	-17	-39
NC(=O)N1CCN(C(=O)c2ccco2)CC1	1.3	x	0.21	x	x	x	x
CN(CCCC(=O)Nc1ccncc1)S(=O)(=O)c1ccc(Cl)cc1	1	-0.21	x	102	4.1*	5.1	-25
CCOc1ccccc1-n1nnnc1SCC(=O)NC(=O)NCc1ccco1	1.4	-0.26	-3.4	81	3.3*	-6.2	-30
CCN(CC)c1ccc2c(Cl)cc(=O)oc2c1	1.2	x	-0.44	x	x	x	x
COCCNC(=O)NC(=O)COC(=O)c1cc([N+](=O)[O-])ccc1Sc1nc(C)cs1	0.9	x	0.49	x	x	x	x
COc1ccc(NC(=O)c2cnc3ccccn3c2=O)cc1OC	x	0.21	x	123	-1.7	x	x
O=C1C2ON(c3ccccc3)C(c3ccccn3)C2C(=O)N1c1ccc(Br)cc1 (centres undefined)	1.5	0.71	-0.78	76	0.52	x	x
Cc1cc2n(n1)C(c1ccccc1Cl)Nc1ccccc1-2 (centres undefined)	1.6	-0.042	-1.4	99	2.5*	-16	-28
O=C(CSCc1ccc(F)cc1)NCc1ccco1	1.3	x	-0.61	x	x	x	x
COCCn1c(SCc2ccccc2Cl)nc2c1c(=O)[nH]c(=O)n2C	1.1	-0.4	0.86	98	-2.1	x	x
O=C(Nc1ccccc1)c1ccccc1OCC(O)CN1C(=O)c2ccccc2S1(=O)=O (centres undefined)	0.9	-1.9	-0.53	83	6.1*	-20	u
O=C(CSc1nc2ccccc2c(=O)[nH]1)N1CCN(S(=O)(=O)c2ccccc2)CC1	1.1	x	-0.59	x	x	x	x
CCOn1c(=O)c(-c2cc3ccccc3o2)[n+]([O-])c2ccccc21	0.9	-0.14	-0.67	103	23*	23	-13
COc1cc(OC)cc(C(=O)OCc2cc3ccccc3[nH]c2=O)c1	0.8	0.35	0.15	87	-0.11	x	x
O=C(Oc1ccc(Cl)c2cccnc12)N1CCCCC1	1.5	0.072	-0.084	88	0.71	x	x
COc1ccc(CN2C(=O)c3cccnc3C2Nc2cc(Cl)ccc2OC)cc1 (centres undefined)	0.8	1.1	-0.72	101	4.8*	-4.8	-30
Cc1nn(-c2ccccc2)c2sc(C(=O)C(C#N)c3ccccn3)cc12 (centres undefined)	1.7	0.088	x	79	1.2	x	x
Cc1ccc2[nH]c(C)c(CN(C)C3CCN(C)CC3)c(=O)c2c1	x	0.27	x	87	-0.36	x	x
Cc1cc(C)nc(/N=C2\NC(=O)CC(C(=O)O)N2CCc2c[nH]c3ccccc23)n1 (centres undefined)	1.5	-0.58	0.9	51	3.2*	-17	-28
CCO[C@@H]1OC(C(=O)NCc2ccccc2)=C[C@H](c2ccc(C(F)(F)F)cc2)[C@H]1CCCO	x	x	-2.8	x	x	x	x
COC(=O)c1ccc(OC)cc1OCC(=O)N1CCN(c2ccc(F)cc2)CC1	1	x	0.029	x	x	x	x
COc1ccc(C(=O)Nc2ccc(Cl)cc2C(=O)NCc2ccco2)cc1OC	1	-0.1	-1.5	52	13*	-14	-16
CCOc1cc(S(=O)(=O)NC2CCCC2)ccc1Cl	1	-0.33	-3.2	94	8.9*	4.7	-13
